Experimental data from PubChem BioAssay (NCATS).
“And” between values parts separate entries of the source, which are not always exact repeats. Identical values can stand only once. The source made the active and inactive calls. The call rests on the fitted dose curve; in most records, active means well fitted activation curve with a large enough effect; inconclusive means small, poorly fitted or top-dose-only effect; inactive means no such curve, though single readings can be large or run the other way.

Biological target: Cytochrome P450 3A4 (Homo sapiens) (UniProt P08684)
Sequence (P08684 whole entry, looked up): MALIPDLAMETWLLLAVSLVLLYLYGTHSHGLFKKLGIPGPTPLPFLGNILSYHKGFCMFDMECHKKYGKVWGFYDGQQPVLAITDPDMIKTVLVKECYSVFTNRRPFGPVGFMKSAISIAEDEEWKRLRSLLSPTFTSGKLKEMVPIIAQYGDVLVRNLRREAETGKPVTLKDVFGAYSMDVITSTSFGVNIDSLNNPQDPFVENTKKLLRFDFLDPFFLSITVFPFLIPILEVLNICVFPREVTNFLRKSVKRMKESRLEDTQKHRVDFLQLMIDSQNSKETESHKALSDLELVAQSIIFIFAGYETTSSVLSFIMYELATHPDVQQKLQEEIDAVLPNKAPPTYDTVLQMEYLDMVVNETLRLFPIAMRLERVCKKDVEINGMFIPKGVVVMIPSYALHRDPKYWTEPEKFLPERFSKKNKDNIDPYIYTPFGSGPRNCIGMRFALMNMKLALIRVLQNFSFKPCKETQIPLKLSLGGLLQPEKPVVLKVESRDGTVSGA
Test: qHTS Assay for Activators of Cytochrome P450 3A4 (AID 885); further: nearly all actives have a fitted effect of over 65% in size
Conditions: recombinant CYP3A4, Luciferin-PPXE luminescence, 60 min; series mostly up to 57.1 µM
Procedure, shortened: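 Signal was normalized against complete inhibition by 57 uM ketoconazole. The reaction used 20nM CYP3A4 with 25uM Luciferin-PPXE, 10-min compound preincubation and a 60-min NADPH-supported step at RT.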

Potency, inactive:
CC(Cc1ccccc1)C(=O)NCCc1c[nH]c2ccccc12 (stereo not given)
CCC1=C2CC[C@H]3C(=O)N(c4ccccc4)C(=O)[C@H]3[C@H]2[C@@]2(Cc3ccccc3)C(=NCC3CC3)OC(=O)N2C1=O
CCC1=C2CC[C@H]3C(=O)N(c4ccccc4)C(=O)[C@H]3[C@H]2[C@@]2(Cc3ccccc3)C(=O)N(CC(=O)OC)C(=O)N2C1=O
N#Cc1ccc(C23CC4(C2)[C@H](CN(CC2CCCCC2)[C@@H]4c2ccccc2)C3c2ccccc2)cc1 (stereo not given in full)
CCC1=C2CC[C@H]3C(=O)N(CC)C(=O)[C@H]3[C@H]2[C@@]2(Cc3ccccc3)C(=O)N(CCOC)C(=O)N2C1=O
Cn1c(=O)c(C(=O)COC(=O)c2cc(C(F)(F)F)nc3c(C(F)(F)F)cccc23)c(N)n(CC2CC2)c1=O
COC(=O)c1ccc(C(NC(=O)OCc2ccccc2)/C(C)=C/[C@@H](C)C(=O)N(C)Cc2cccnc2)cc1 (stereo not given in full)
COC(=O)c1cccc(C23CC4(C2)[C@H](CN(C)[C@@H]4c2ccccc2)C3c2ccc(C(F)(F)F)cc2)c1 (stereo not given in full)
O=c1cc(-c2cccc(O)c2)oc2cccc(O)c12
O=c1oc2ccccc2c2oc3cc(O)c(O)cc3c12
CCC1=C(OC(=O)N(CC)CC)N2C(=O)OC(=NCC3CC3)[C@]2(C)[C@H]2C1=CC[C@H]1C(=O)N(c3ccccc3)C(=O)[C@H]12
COC(=O)[C@@H]1C[C@@]2(O)[C@@H](O)[C@@H](O)[C@@H](O)C[C@H]2N1Cc1cc(OC)cc(OC)c1
COC(=O)[C@H]1C[C@H]2CC[C@H](O)C[C@H]2N1Cc1c(F)cccc1Cl
CCC1=C(OC(=O)N(CC)CC)N2C(=O)OC(=NCC3CC3)[C@]2(Cc2ccccc2)[C@H]2C1=CC[C@H]1C(=O)N(CC)C(=O)[C@H]12
CCC1=C(OC(=O)N(CC)CC)N2C(=O)OC(=NCC(=O)OC)[C@]2(C)[C@H]2C1=CC[C@H]1C(=O)N(C)C(=O)[C@H]12
CCCC[C@@H]1C[C@H]1[C@@H](NP(=O)(c1ccccc1)c1ccccc1)c1ccccc1OC
FC(F)(F)c1ccc(C2[C@H]3CN(Cc4cccnc4)[C@H](c4ccccc4)C34CC2(c2ccccc2)C4)cc1 (stereo not given in full)
CCC1=C(OC(=O)N(CC)CC)N2C(=O)OC(=NCCOC)[C@]2(Cc2ccccc2)[C@H]2C1=CC[C@H]1C(=O)N(CC(=O)OC)C(=O)[C@H]12
c1ccc(C2[C@H]3CN(Cc4cccnc4)[C@H](c4ccccc4)C34CC2(c2cccnc2)C4)cc1 (stereo not given in full)
Cn1c(N)c(C(=O)COC(=O)c2cc(-c3ccccc3)nc3ccccc23)c(=O)n(C)c1=O
CCC1=C(OC(=O)N(CC)CC)N2C(=O)OC(=NCCc3c[nH]c4ccccc34)[C@]2(Cc2ccccc2)[C@H]2C1=CC[C@H]1C(=O)N(CC)C(=O)[C@H]12
COCCN=C1OC(=O)N2C(=O)C3=C4C(C[C@H]5C(=O)N(c6ccccc6)C(=O)[C@H]5[C@H]4[C@@]12Cc1ccccc1)[C@H]1C(=O)N(c2ccccc2)C(=O)[C@H]1[C@H]3C (stereo not given in full)
Clc1ccc(C2[C@H]3CN(CC4CCCCC4)[C@H](c4ccccc4)C34CC2(c2cccnc2)C4)cn1 (stereo not given in full)
CCC1=C(OC(=O)N(CC)CC)N2C(=O)OC(=NCC3CC3)[C@]2(Cc2ccccc2)[C@H]2C1=CC[C@H]1C(=O)N(c3ccccc3)C(=O)[C@H]12
Cc1ccc(CC(Cc2nc3ccccc3[nH]2)c2nc3ccccc3[nH]2)cc1 (stereo not given)
FC(F)(F)c1ccc(CN2C[C@@H]3C(c4ccccc4)C4(c5cccnc5)CC3(C4)[C@H]2c2ccccc2)cc1 (stereo not given in full)
CCC1=C(OC(=O)N(CC)CC)N2C(=O)OC(=NCc3ccccc3)[C@]2(C)[C@H]2C1=CC[C@H]1C(=O)NC(=O)[C@H]12
O=C(/C=C/c1ccc2c(c1)OCO2)c1cccs1
COC(=O)c1cccc(C23CC4(C2)[C@H](CN(C)[C@@H]4c2ccccc2)C3c2ccccc2)c1 (stereo not given in full)
CCC1=C(OC(=O)N(CC)CC)N2C(=O)OC(=NCC(=O)OC)[C@]2(C)[C@H]2C1=CC[C@H]1C(=O)N(CC)C(=O)[C@H]12
CCCCNC(=O)C(c1ccc(OCC(=O)OC)c(C(=O)OC)c1)N(Cc1ccccn1)C(=O)CCCCCN1C(=O)NC(c2ccc(-c3ccccc3)cc2)C(C(=O)OCc2ccccc2)=C1C (stereo not given)
COC(=O)c1cccc(C23CC4(C2)[C@H](CN(Cc2cccnc2)[C@@H]4c2ccccc2)C3c2ccc(Cl)nc2)c1 (stereo not given in full)
COC(=O)[C@@H]1C[C@@]2(O)[C@H](O)[C@H](O)[C@H](O)C[C@H]2N1Cc1ccccc1OS(=O)(=O)c1ccc(C)cc1
FC(F)(F)c1ccc(C2[C@H]3CN(Cc4cccnc4)[C@H](c4ccccc4)C34CC2(c2cccnc2)C4)cc1 (stereo not given in full)

Activity change, positive = activation, inactive:
COc1ccc(O[C@H]2C=C[C@@H](c3ccccc3)O[C@H]2COC(=O)CC/C(C)=N\O[C@@H](C)c2cc(-c3c(C)cc(C)cc3C)no2)cc1 -63.2% [at 11.4 µM]
C/C(CCN1CCCCc2nc(C)c(C)cc21)=N\OC[C@@H](O)COCc1ccco1 -64.3% [at 11.4 µM]
COC(=O)C/C=C\[C@@H](C)[C@@H](/C=N\O[C@@H](C)CN1CCCCc2nc(C)c(C)cc21)NS(=O)(=O)c1ccc(C)cc1 -78.5% [at 11.4 µM]
COC(=O)C/C=C\[C@@H](C)[C@@H](/C=N\O[C@@H](C)c1cn([C@H](CO)Cc2ccccc2)nn1)OC -56.1% [at 11.4 µM] and -71.3% [at 11.4 µM]
COc1cccc([C@@H]2Oc3ccc(OC)cc3/C(=N/O[C@@H](C)c3cn([C@H]4COC[C@H]4O)nn3)[C@@H]2O)c1 -74.6% [at 11.4 µM]
C#CCCCO/N=C1/C[C@@H](O)[C@@H](O)[C@@H]2[C@@H]3C(=O)N([C@@H](C)c4ccccc4)C(=O)[C@H]3CC[C@H]12 -89.1% [at 11.4 µM]
